ATXN2 expr inh: ATXN2 expression inhibition. Potency, µM (top dose mostly 57 µM), for the others: at the highest dose activity change, negative = inhibition, most hits filed as inhibitors. AID 1745845. 360,000 tested, 0.72% active. HEK-293 ATXN2-luciferase reporter, luminescence, 24 h; also: potency is read from the fitted curve at half-maximal effect; % is scaled to controls: 0 for no effect and ±100 for the full control effect; nearly all actives have a fitted effect of over 55% in size
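qHTS (up to 57 uM final) was run with 24 h compound exposure of reporter cells at 37 °C. Each well was multiplexed: SteadyGlo luminescence measured ATXN2-luciferase expression after a fluorogenic Gly-Phe-AFC viability readout (25 uM final).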
HT1080NT lethal: kills 2HG-producing HT-1080-NT fibrosarcoma cells | Potency, µM (highest dose often 46.1 µM), for the others: at the top dose activity, negative = less viability, actives largely listed as cytotoxic | 360,000 tested, 1.6% active | HT-1080-NT fibrosarcoma viability, CellTiter-Glo ATP luminescence, 48 h;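 also: NT is the 2HG producing partner of a matched IDH1 knockdown line; potency is read from the fitted curve at half-maximal effect; 0% = DMSO-treated cells and -100% = media-only wells without cells; nearly all actives have a fitted effect of over 55% in size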
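HT-1080-NT; 750 cells/well; 5% FBS RPMI; 48 h compound, 37 degrees C; CellTiter-Glo luminescence; curve fitting and curve-class assignment.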
S2 tox: viability counter-screen for ATXN expression inhibitors | S2 cells (HEK-293 line with an ATXN2-luciferase reporter) viability, CellTiter-Fluor protease fluorescence, 24 h | Potency, µM (highest dose often 56.7 µM), most hits filed as cytotoxic | 400,000 tested, 0.49% active; also: potency is read from the fitted curve at half-maximal effect; nearly all actives have a fitted effect of over 40% in size
HT1080 IDH1KD tx: kills HT-1080 cells with IDH1 knockdown | HT-1080 IDH1 knockdown viability, ATP luminescence, 48 h | Potency, µM (top dose mostly 46.1 µM), for the others: at the highest dose activity, negative = toxicity, actives largely listed as cytotoxic | 360,000 tested, 2% active | AID 686971;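 also: potency is read from the fitted curve at half-maximal effect; 0% = DMSO wells and -100% = cell-free medium wells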
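Knockdown cells (IDH1KD HT-1080) received compounds 2 h after plating at 750 cells/well and were kept 48 h at 37 °C in 5% FBS RPMI. A CellTiter-Glo luminescence read gave % activity for curve fitting.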
TGFb SMAD3 inh: blocks TGF-b signaling; 410,000 tested, 1.2% active; Potency, µM (doses to about 46.1 µM), for the others: at the highest dose activity, negative = inhibition, actives largely listed as inhibitors; AID 588855; HepG2 CAGA-GFP TGF-b/SMAD3 reporter, GFP fluorescence, 18 h; TGF-beta stimulated, 500 pg/mL final; also: potency is read from the fitted curve at half-maximal effect; % is scaled to controls: 0 for no effect and ±100 for the full control effect; nearly all actives have a fitted effect of over 65% in size
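Read-out: total well GFP (ex488/em500-530) summed from mean per-cell fluorescence. Cells: HEPG2 CAGA-GFP, 1% FBS DMEM, 18 h at 37 degrees C with 500 pg/mL final TGF-beta. Unstimulated wells served as the full-inhibition control; stimulated DMSO wells = 0%.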
HepG2 viability: counter-screen for TGF-b inhibitors: cytotoxicity in HepG2 cells; HepG2 CAGA-GFP viability, ATP luminescence, 18 h; Potency, µM (highest dose often 46.1 µM), for the others: top-dose activity change, negative = cytotoxicity, actives largely listed as cytotoxic; 410,000 tested, 0.76% active; AID 588856; also: potency is read from the fitted curve at half-maximal effect
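CellTiter-Glo luminescence gave cytotoxicity after 18 hours at 37 degrees C. The cells were HepG2 CAGA-GFP in 1% FBS DMEM, stimulated with 500 pg/mL TGF-beta after compound addition. %Activity was normalised to no-cell wells (complete cell-killing) and DMSO (no toxicity), and curves were fitted and classified.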
SKNSH spheroid: reduced viability of SK-N-SH 3D spheroids, orthogonal test; AID 1347135; 65 tested, 70% active; Potency, µM (highest dose often 30.7 µM), most hits filed as inhibitors; SK-N-SH 3D spheroid viability, PI/Hoechst imaging, 72 h; shares compounds with ATXN2 expr inh
SJGBM2 3D viab: reduced viability of SJ-GBM2 3D spheroids, orthogonal test; SJ-GBM2 3D spheroid viability, PI/Hoechst imaging, 72 h; 65 tested, 80% active; Potency, µM (doses to about 30.7 µM), hits mostly inhibitors; shares compounds with ATXN2 expr inh; AID 1347136
Daoy 3D tox: Daoy 3D spheroid viability loss; AID 1347137; 65 tested, 50% active; shares compounds with ATXN2 expr inh; Daoy 3D spheroid viability, PI/Hoechst imaging, 72 h; Potency, µM (top dose mostly 30.7 µM), hits mostly inhibitors
TC32 3D caspase: TC32 spheroid caspase-3/7 activation, orthogonal screen. shares compounds with ATXN2 expr inh. TC32 3D spheroids, caspase-3/7 fluorescence imaging, 24 h. Potency, µM (top dose mostly 30.7 µM), actives largely listed as inhibitors. 65 tested, 30% active. AID 1347138
TC32 spheroid: kills TC32 spheroids in orthogonal 3D test. 65 tested, 60% active. shares compounds with ATXN2 expr inh. TC32 3D spheroid viability, PI/Hoechst imaging, 72 h. Potency, µM (top dose mostly 30.7 µM), actives largely listed as inhibitors
MG63 spheroid: kills MG-63 (6-TG R) spheroids in orthogonal 3D test; MG-63 (6-TG R) 3D spheroid viability, PI/Hoechst imaging, 72 h; Potency, µM (series often up to 30.7 µM), hits mostly inhibitors; AID 1347140; shares compounds with ATXN2 expr inh; 65 tested, 50% active
RD 3D tox: RD 3D spheroid viability loss | 65 tested, 50% active | AID 1347141 | shares compounds with ATXN2 expr inh | Potency, µM (series often up to 30.7 µM), actives largely listed as inhibitors | RD rhabdomyosarcoma 3D spheroid viability, PI/Hoechst imaging, 72 h
* hit, by the source's call; i = inactive; ? = inconclusive; . = no result shown. Most compounds without a hit are left out; they make up all but 3.8% or so of the library. Calls follow the shape of the dose curve; as a rule, active = well fitted curve in the direction sought with a large enough effect; inconclusive = small, poorly fitted or top-dose-only effect, or another doubt; inactive = no such curve, though single readings can be large; an effect the other way counts as inactive or inconclusive.

SMILES	ATXN2 expr inh	HT1080NT lethal	S2 tox	HT1080 IDH1KD tx	TGFb SMAD3 inh	HepG2 viability	SKNSH spheroid	SJGBM2 3D viab	Daoy 3D tox	TC32 3D caspase	TC32 spheroid	MG63 spheroid	RD 3D tox
COc1cc([C@@H]2c3cc4c(cc3[C@@H](O[C@@H]3O[C@@H]5CO[C@@H](C)O[C@@H]5[C@H](O)[C@@H]3O)[C@H]3COC(=O)[C@H]23)OCO4)cc(OC)c1O	0.77µM*	.	.	.	.	.	0.57µM*	0.26µM*	0.46µM*	?	0.26µM*	?	?
C[N+]1(CC(=O)c2ccc(Cl)cc2)CCOCC1	.	.	.	.	11%	5%	.	.	.	.	.	.	.
COc1cc([C@@H]2c3cc4c(cc3C(O[C@@H]3O[C@@H]5CO[C@@H](c6cccs6)OC5[C@H](O)[C@H]3O)C3COC(=O)[C@@H]32)OCO4)cc(OC)c1O (stereo not given in full)	.	.	.	.	.	.	0.057µM*	0.032µM*	0.041µM*	?	0.016µM*	4.1µM*	5.7µM*
CCC1CN(CCNC(=O)c2ccc3c(c2)OCO3)Cc2cc(OC)ccc2O1 (stereo not given)	.	.	i	.	.	.	.	.	.	.	.	.	.
O=C1CC(c2ccccc2)Cc2[nH]c(=O)c(-c3nc(-c4ccc(F)cc4)cs3)cc21 (stereo not given)	.	.	.	.	?	2%	.	.	.	.	.	.	.
COc1ccc(S(=O)(=O)Nc2cccnc2Nc2ccc(O)cc2)cc1	-15%	.	.	.	.	.	0.32µM*	0.23µM*	?	1µM*	0.57µM*	?	0.46µM*
